Results from PubChem BioAssay (NCI).
This is part of a sample that, as a whole, favours compounds with a hit. Of some 83,000 tested, about 20% had one in any assay.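 Growth was measured after 48 h exposure to one concentration of compound in 96-well plates. Values under 10 count as active.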 Values without a mark were called inactive. Calls of active or inactive are those of the source.

Key:
Experiment in all cases: NCI-60 one-dose screen, 48 h (100 = growth as untreated, 0 = no growth, -100 = all killed)
Details in all cases: 10 µM unless noted
HT29 colon = system: HT29 colon
SNB-75 CNS = system: SNB-75 CNS
SNB-19 CNS = system: SNB-19 CNS
U251 CNS = system: U251 CNS
PC-3 prostate = system: PC-3 prostate
SK-MEL-5 melanoma = system: SK-MEL-5 melanoma
UACC-62 melanoma = system: UACC-62 melanoma
SK-MEL-28 melanoma = system: SK-MEL-28 melanoma
SK-MEL-2 melanoma = system: SK-MEL-2 melanoma
LOX IMVI melanoma = system: LOX IMVI melanoma

Row | SMILES | growth (HT29 colon) | growth (SNB-75 CNS) | growth (SNB-19 CNS) | growth (U251 CNS) | growth (PC-3 prostate) | growth (SK-MEL-5 melanoma) | growth (UACC-62 melanoma) | growth (SK-MEL-28 melanoma) | growth (SK-MEL-2 melanoma) | growth (LOX IMVI melanoma)
1 | COc1ccc(-n2c(SCC(=O)Nc3ccc(-c4nc5ccccc5[nH]4)cc3)nc3ccccc3c2=O)cc1 | -5.71% (active) | 62.8% | 20.9% | -83.4% (active) | 6.41% (active) | -7.57% (active) | -18.3% (active) | -64% (active) | 97.7% | –
2 | O=C(N/N=C/c1ccco1)c1[nH]c2ccc(Br)cc2c1-c1ccccc1 | -25.3% (active) | 31.7% | 41.4% | 31.7% | 30.2% | -16.2% (active) | 41.1% | – | 14.4% | –
3 | N#Cc1c(-c2ccc(Cl)cc2)nc2c(-c3ccccc3)c(Nc3ccccc3)nn2c1N | 62.9% | 4.2% (active) | 72.8% | 19.8% | 62.2% | 92.9% | 62.8% | 82.5% | 96% | –
4 | CN1CCc2c(sc3ncnc(N/N=C/c4ccc(Cl)c(Cl)c4)c23)C1 | -46.6% (active) | 79.5% | 42% | -43.6% (active) | 53.6% | 86.6% | -26.8% (active) | 21.4% | 117% | –
5 | CCCC(=O)NC(c1cccc(N(C)C)c1)c1cc(C)c2cccnc2c1O (stereo unspecified) | 91.6% | 76.8% | 69.3% | 55.5% | 50.1% | 62.7% | 46.1% | 77.1% | 89.9% | –
6 | Fc1ccc(-c2cc3nc(C(Cl)Cl)nc(-c4ccc(Cl)cc4)n3n2)cc1 | -35% (active) | -2% (active) | 6.37% (active) | -58.1% (active) | 22.8% | 76.9% | – | 11.6% | 89.4% | 70.9%
7 | CCOC(=O)c1c(Nc2ccccc2)nn2c(N)c(C#N)c(-c3ccccc3)nc12 | 92.1% | 86.1% | 89.4% | 74.6% | 76.5% | 86.8% | – | 99.4% | 92.2% | –
8 | CCCCCCNC(=O)Oc1ccc(/C(=C(/C)c2ccccc2)c2ccc(OCCN3CCCCCC3)cc2)cc1 | -13.3% (active) | 56% | 66.7% | 22.1% | 38.7% | 20.1% | – | 44.4% | 95.9% | –
9 | COc1ccc(-c2csc(N/N=C/c3c(-c4ccc(S(C)(=O)=O)cc4)nc4ccccn34)n2)cc1 | 115% | 110% | 106% | 106% | 105% | 96.5% | – | 107% | 114% | 126%
10 | Cc1cc(=O)oc2cc(OCCCOc3ccc(/C=C/C(=O)Nc4ccc(Cl)cc4)cc3)ccc12 | 98.1% | 73.3% | 89.6% | 56.4% | 67.7% | 55.9% | – | 75.8% | – | 40.8%
11 | NC(=O)c1c(NC(=O)c2ccc(C3CCCCC3)cc2)sc2c1CCC(=O)C2 | 2.41% (active) | 43.2% | 25.5% | 10.7% | 16.1% | – | 26.4% | – | 25.7% | –
12 | Clc1ccc2oc3c(NCCCN4CCOCC4)c4ccccc4nc3c2c1 | 14% | 24.7% | 35.9% | 23% | 40.7% | 44.2% | – | – | 56.8% | -53.1% (active)
13 | Cc1ccc(CNS(=O)(=O)/N=C2\NC(=O)NC2=C(Cl)Cl)cc1 | 15.7% | -2.97% (active) | 46.9% | 39.1% | 38.9% | – | 77.3% | 83.8% | 28.8% | –
14 | COC1CCN(Cc2ccc3c(NNC(=O)c4cnccn4)nc4cc(F)ccc4n23)C1 (stereo unspecified) | 19.3% | 65.8% | 36.1% | 12.8% | 40.9% | 15.9% | – | 29.2% | – | 5.96% (active)
15 | CSCCC(C(=O)O)N1C(=O)/C(=C/c2ccc(O)c(O)c2)SC1=S (stereo unspecified) | 105% | 93.6% | 97.9% | 93.4% | 99.2% | 99.9% | – | 99.5% | 133% | –
16 | NS(=O)(=O)c1cccc(Nc2nc(SCC(=O)c3ccc(Br)cc3)nc3ccccc23)c1 | 90.2% | 10.9% | 35.3% | 59.7% | 36.5% | 58.7% | – | 84.4% | 89.9% | –

Row | SMILES | growth (HT29 colon) | growth (SNB-75 CNS) | growth (SNB-19 CNS) | growth (U251 CNS) | growth (PC-3 prostate) | growth (SK-MEL-5 melanoma) | growth (UACC-62 melanoma) | growth (SK-MEL-28 melanoma) | growth (SK-MEL-2 melanoma) | growth (LOX IMVI melanoma)
17 | COc1cc(/C=C/C(=O)c2cc(OC)c(OC)c(OC)c2)ccc1OCc1ccccc1 | 5.03% (active) | 13% | 34% | 13.6% | 40.1% | 63.2% | – | 78.8% | 80.7% | –
18 | O=C1c2c(c3c4cc(Br)ccc4[nH]c3c3ccc4ccccc4c23)C(=O)N1CCO | 89.9% | 128% | 85.6% | 74.3% | 83.3% | 100% | – | 99.8% | 110% | –
19 | N#Cc1nc(-c2ccccc2)oc1N1CC[C@@H](CO)C1 | 107% | 98.3% | 94% | 103% | 92.2% | 99.6% | – | 101% | 110% | –
20 | Cn1c(SCC(=O)c2cccs2)nc2ccccc2c1=O | 106% | 88.7% | 102% | 97.5% | 90.3% | – | 92.6% | 105% | 98% | –
21 | COc1ccc(NC2=C(Cl)C(=O)C(C)=C(C)C2=O)cc1OC | 101% | 126% | 84.7% | 77.7% | 67.9% | – | 81.2% | – | 83.7% | –
22 | c1ccc2c(NCCCN3CCOCC3)c3oc4ccccc4c3nc2c1 | -48.2% (active) | -4.26% (active) | 5.03% (active) | -2.33% (active) | 7.6% (active) | -90.4% (active) | – | -46.9% (active) | -75.4% (active) | -38.6% (active)
23 | COc1cccc(NC2=CC(=O)C(C)=C(C)C2=O)c1 | 98.3% | 99.8% | 97.7% | 95.1% | 36.3% | – | 91.8% | – | 83.6% | –
24 | COc1ccc([C@@H]2c3[nH]c4ccccc4c3CC3C(=O)N(C4CCN(Cc5c(F)cccc5F)CC4)CC(=O)N32)c(OC)c1 (stereo partly specified) | 44% [5.26 µM] | 22.3% [5.26 µM] | 64.2% [5.26 µM] | 62% [5.26 µM] | 35.2% [5.26 µM] | -9.17% [5.26 µM] (active) | – | 60.9% [5.26 µM] | 74.5% [5.26 µM] | –
25 | COc1cc(OC)c(C2C(Cl)C(=O)N2Nc2ncnc3ccccc23)cc1OC (stereo unspecified) | 112% | 80.5% | 98.9% | 91.7% | 89.6% | 99.3% | – | 105% | 121% | 45.6%
26 | COc1cc(/C=C/C(=O)c2cc(OC)c(OC)c(OC)c2)ccc1OCc1ccc(F)cc1 | 4.34% (active) | 8.67% (active) | 49.8% | 33.8% | 35% | 58.7% | – | 81.1% | 90% | –
27 | Nc1cc(-c2c[nH]c3ccc(Cl)cc23)nc2cc(-c3c[nH]c4ccc(Cl)cc34)nn12 | 0.992% (active) | 71.9% | 70.5% | 9.85% (active) | 36.4% | 70.9% | – | 80.8% | 71.6% | -5.92% (active)
28 | COc1ccc(NC(=O)c2sc3nc(-c4cnccn4)cc(-c4cccs4)c3c2N)cc1 | 20.8% | 67.1% | 93.6% | 55.5% | 82.7% | 59.4% | – | 84.3% | – | 18.4%
29 | CCCC(=O)NC(c1ccc2c(c1)OC(F)(F)O2)c1cc(C)c2cccnc2c1O (stereo unspecified) | 32.3% | 40.4% | 22.5% | 14.8% | 36.6% | -31.2% (active) | – | 17.1% | 40.2% | 21.1%
30 | CO/N=C1\CCc2c(sc(NC(=O)c3cccc(C(F)(F)F)c3)c2C(N)=O)C1 | 51.2% | -58.4% (active) | 27.7% | 3.28% (active) | 64.8% | – | 76.8% | 60.3% | 63.9% | –
31 | [Cl][Ru].c1ccc(-c2cccc(-c3ccccn3)n2)nc1.c1ccc(-c2ccnc3c2ccc2c(-c4ccccc4)ccnc23)cc1 | 21% | 1.93% (active) | 23.5% | 31.7% | 23.6% | 73.1% | – | 31.3% | -36.9% (active) | 37.4%
